Assay results taken from PubChem BioAssay AID1259415 (National Center for Advancing Translational Sciences (NCATS), 2018).
In all, about 410,000 compounds went through this assay and about 18,000 (4.4%) were called active. Inconclusive results (about 7%) are left out. For the sample, actives were picked, then their nearest neighbours and some compounds at random. Unmarked numbers belong to inactive results. No stated cut-off is given here; in the data, active means activity change below about -60%; inconclusive means no clear call, values can overlap the other calls; inactive means above about -39%.

test: qHTS Assay for inhibitors of the human cytomegalovirus (HCMV); details: HFF cells, HCMV-luciferase reporter, 72 h; at 57.5 µM; active compounds read low
Text: NCGC Assay Overview: Infection with human cytomegalovirus (HCMV) continues to pose significant threats for pregnant women and immunocompromised hosts. HCMV causes serious morbidity and mortality in transplant recipients, and congenital HCMV is the leading infectious cause of mental retardation and deafness in children. In the 1990s, the annual costs associated with the disease burden of congenital CMV were estimated at around $2 billion. A HCMV vaccine is not available yet and HCMV therapies result in intolerable side effects and emergence of drug resistant viruses. […] Towards this goal we have developed and characterized a luciferase HCMV reporter that was initially used in 96 well plates and then optimized to 1536-well plates for utilization in screening of the MLSMR collection, the NGCG diversity collection and the NCGC Pharmaceutical Collection of approved and investigational drugs.
NCGC Assay Protocol Summary:
This is a cell-based assay for HCMV inhibition in HFFs cells. The screening used 2 compound doses and the HCMV-luciferase at MOI of 1 PFU/cell. Cells were treated and infected with HCMV. At 72 h post infection cell lysates were collected and luciferase activity was determined using the Glomax-Multi + Detection System (Promega, Madison, WI). Data were normalized to the controls for basal activity (buffer only) and known HCMV inhibitors Salinmoycin.
1536-well assay protocol for the assay:
(1) Add 3 ul CMV/HFF cell culture. 1000 cells/well in DMEM nirmal media.
(2) Incubate 16 hr at 37C.
(3) Add 23 nl control compound, 10uM of Salinomycin.
(4) Add 23 nl compounds in DMSO solution.
(5) Add 3 ul CMV suspension. Final 1 puf/ul, Virus stock 2000pfu/ul
(6) Incubate 72 hrs at 37C.
(7) Add 4 ul OneGlo Luc Reagent.
(8) Incubate 5 min at room temperature.
On the % scale 0 is the no-effect control and ±100 the full control effect.

Q: For `CCc1ccc2ncc3c(-c4ccc(C)cc4)nn(CC(=O)NCc4ccccc4)c3c2c1`, which activity change, negative = inhibition is on record?
A: Its activity change, negative = inhibition is -6.71%.

Q: For `CCOC(=O)C1CCN(C(=O)CSc2c3c(nc4ccc(Cl)cc24)CCCC3)CC1`, which activity change, negative = inhibition is on record?
A: Its activity change, negative = inhibition is 92.3%.

Q: With `CCOCCCNC(=O)c1c(NC(=O)Cc2coc3ccc(C)cc23)sc2c1CCC2` as the compound, how does the activity change, negative = inhibition read?
A: Its activity change, negative = inhibition is -5.35%.

Q: For `Cc1cccc(-n2ncc(C(=O)N3CCC(C)CC3)c2C2CCN(C(=O)OC(C)(C)C)CC2)c1`, which activity change, negative = inhibition is on record?
A: Its activity change, negative = inhibition is 0%.

Q: For `CC1=C(C(=O)N(C)C)CC(CC(=O)NCCc2ccccn2)C(=O)N1CCC1=CCCCC1` (centres undefined), which activity change, negative = inhibition is on record?
A: Its activity change, negative = inhibition is 8.56%.

Q: With `C/C(N)=C(/C#N)C(=O)COC(=O)C1CCN(C(=O)c2ccc(Cl)cc2)CC1` as the compound, how does the activity change, negative = inhibition read?
A: Its activity change, negative = inhibition is -65.3% (active).

Q: For `O=C(Cn1c(-c2cccs2)cc2ccccc21)NCCc1ccc(Cl)cc1`, which activity change, negative = inhibition is on record?
A: The activity change, negative = inhibition was -112% (active).

Q: With `CCCCN(CC)C(=O)c1c[nH]c2ccc(S(=O)(=O)Nc3cccc(OC)c3)cc2c1=O` as the compound, how does the activity change, negative = inhibition read?
A: The activity change, negative = inhibition was 7.97%.

Q: For `COC(=O)[C@@]1(Sc2ccc(OC)cc2)CC(=O)N(c2ccc(OC)cc2C)[C@@H]1c1ccc(OC(C)C)c(OC)c1`, which activity change, negative = inhibition is on record?
A: The activity change, negative = inhibition was 10.7%.

Q: For `CC(NCCc1ccc(S(N)(=O)=O)cc1)C(=O)NCc1ccccc1` (centres undefined), which activity change, negative = inhibition is on record?
A: Its activity change, negative = inhibition is -27.8%.

Q: For `CC1CCCN(Cc2c(O)ccc3c(=O)c(Oc4ccc(C(C)(C)C)cc4)c(C(F)(F)F)oc23)C1` (centres undefined), which activity change, negative = inhibition is on record?
A: Its activity change, negative = inhibition is -38.5%.

Q: For `Cn1cccc1Cc1nnc(SCC(=O)NCc2ccc3c(c2)OCO3)n1CCc1ccccc1`, which activity change, negative = inhibition is on record?
A: Its activity change, negative = inhibition is -7.07%.

Q: Which activity change, negative = inhibition does the source give for `CCCCOc1ccc(CSC(=N)N)cc1[N+](=O)[O-]` here?
A: The activity change, negative = inhibition was -63.8% (active).

Q: For `OC(CNCC1CCCO1)Cn1c2ccc(Br)cc2c2cc(Br)ccc21` (centres undefined), which activity change, negative = inhibition is on record?
A: Its activity change, negative = inhibition is 2.12%.

Q: For `O=C(C1CCN(S(=O)(=O)c2cccs2)CC1)N1CCCCCC1`, which activity change, negative = inhibition is on record?
A: The activity change, negative = inhibition was -4.69%.

Q: Which activity change, negative = inhibition does the source give for `NC1=NC(=O)C(Cc2cccc(Cl)c2)S1` (centres undefined) here?
A: Its activity change, negative = inhibition is 4.67%.

Q: With `COc1ccc(CCNC(=O)c2cnc3sc(N4CCCCCC4)nn3c2=O)cc1OC` as the compound, how does the activity change, negative = inhibition read?
A: Its activity change, negative = inhibition is 0.444%.

Q: Which activity change, negative = inhibition does the source give for `CCC(CC)NC(=O)/C=C/c1cccc([N+](=O)[O-])c1` here?
A: The activity change, negative = inhibition was -60.1% (active).

Q: For `FC(F)(F)c1nnc2c3ccccc3c(Cl)nn12`, which activity change, negative = inhibition is on record?
A: The activity change, negative = inhibition was -86.4% (active).

Q: For `CCn1c(CN2CCC(C)CC2)nc2cc(NC(=O)c3ccccc3[N+](=O)[O-])ccc21`, which activity change, negative = inhibition is on record?
A: Its activity change, negative = inhibition is -37.4%.

Q: With `COc1ccc2[nH]c3c(C)c4cc[n+](C)cc4c(C)c3c2c1` as the compound, how does the activity change, negative = inhibition read?
A: Its activity change, negative = inhibition is -97.6% (active).

Q: With `O=C(c1cccc(Br)c1)N1CCN(Cc2cc(=O)n3nc(-c4ccccc4)sc3n2)CC1` as the compound, how does the activity change, negative = inhibition read?
A: The activity change, negative = inhibition was -19.8%.

Q: For `OCC1(CCc2ccccc2)CCN(Cc2ccc3nsnc3c2)CC1`, which activity change, negative = inhibition is on record?
A: The activity change, negative = inhibition was 13.2%.

Q: For `CCOC(=O)c1cnc2c(C)cc(Cl)cc2c1NCCc1ccc(OC)c(OC)c1`, which activity change, negative = inhibition is on record?
A: Its activity change, negative = inhibition is -5.49%.

Q: Which activity change, negative = inhibition does the source give for `COc1ccc(C(=O)N2CCCC(C(=O)c3ccccc3OC)C2)cc1OC` (centres undefined) here?
A: Its activity change, negative = inhibition is -10.3%.

Q: Which activity change, negative = inhibition does the source give for `CCCCCn1c(=O)[nH]c2cc(C(=O)NCCCN3CCCCC3C)ccc2c1=O` (centres undefined) here?
A: Its activity change, negative = inhibition is -19.8%.

Q: Which activity change, negative = inhibition does the source give for `Cc1ccc(C)c(Nc2nnc(-c3ccc(C)c(S(=O)(=O)N4CCCCC4)c3)c3ccccc23)c1` here?
A: The activity change, negative = inhibition was -66.1% (active).

Q: Which activity change, negative = inhibition does the source give for `O=C(CSc1nc2ccccc2o1)N1CCN(c2ccccc2)CC1` here?
A: Its activity change, negative = inhibition is -78.3% (active).

Q: Which activity change, negative = inhibition does the source give for `COc1cc(OC)c(NC(=O)c2nc(-c3ccncc3)no2)cc1Cl` here?
A: The activity change, negative = inhibition was -9.36%.

Q: With `CCCn1c(N)c(C(=O)CSc2nnc(Cc3cccs3)n2C2CC2)c(=O)[nH]c1=O` as the compound, how does the activity change, negative = inhibition read?
A: The activity change, negative = inhibition was -9.71%.

Q: Which activity change, negative = inhibition does the source give for `O=C(NC(c1ccc(Cl)cc1)c1cnccn1)C1CCN(Cc2ccc(Cl)cc2)CC1` (centres undefined) here?
A: Its activity change, negative = inhibition is 18.3%.

Q: For `COC(=O)c1ccc(NC(=O)c2cnn(-c3ccc(Cl)cc3)c2C2CCN(C(=O)OC(C)(C)C)CC2)cc1`, which activity change, negative = inhibition is on record?
A: Its activity change, negative = inhibition is 0% (active).

Q: With `CCc1ccc(NC(=O)c2cnc3c(-c4ccccc4)c(C)nn3c2C)cc1` as the compound, how does the activity change, negative = inhibition read?
A: Its activity change, negative = inhibition is -0.863%.

Q: With `O=C(Nc1cc(C(F)(F)F)ccc1Cl)c1nc2ccccc2nc1N1CCCCC1` as the compound, how does the activity change, negative = inhibition read?
A: The activity change, negative = inhibition was 10.2%.

Q: With `CCOC(=O)c1nnn(-c2nonc2-n2cccc2)c1CN1CCOCC1` as the compound, how does the activity change, negative = inhibition read?
A: The activity change, negative = inhibition was -19.5%.

Q: Which activity change, negative = inhibition does the source give for `C=CCNC(=S)/N=c1/ccccn1Cc1ccccc1` here?
A: Its activity change, negative = inhibition is -98.8% (active).

Q: Which activity change, negative = inhibition does the source give for `Cc1cc(C)c2oc(C(=O)Nc3ccc(S(=O)(=O)N(C)c4ccccc4)cc3)cc(=O)c2c1` here?
A: Its activity change, negative = inhibition is -2.92%.

Q: With `CCC(=O)N1CCc2cc(S(=O)(=O)NC(Cc3ccccc3)C(=O)NCc3ccccc3)ccc21` (centres undefined) as the compound, how does the activity change, negative = inhibition read?
A: The activity change, negative = inhibition was -22.7%.

Q: For `O=S(=O)(c1cnccc1N1CCN(/N=C/c2ccc(Br)cc2)CC1)N1CCCCC1`, which activity change, negative = inhibition is on record?
A: Its activity change, negative = inhibition is -6.47%.

Q: Which activity change, negative = inhibition does the source give for `C=C(C)CNC(=S)Nc1ccc(S(=O)(=O)Nc2cnc3ccccc3n2)cc1` here?
A: The activity change, negative = inhibition was -30.9%.

Q: With `Cc1ccc(OCCSc2nc(C)c(Cc3ccccc3)c(=O)[nH]2)cc1` as the compound, how does the activity change, negative = inhibition read?
A: The activity change, negative = inhibition was -3.53%.

Q: Which activity change, negative = inhibition does the source give for `Cc1c(NC(=S)NC(=O)CCc2ccccc2)c(=O)n(-c2ccccc2)n1C` here?
A: The activity change, negative = inhibition was -11.5%.

Q: With `COC(=O)c1ccc(S(=O)(=O)N2CCC(c3nc4ccccc4o3)CC2)cc1` as the compound, how does the activity change, negative = inhibition read?
A: Its activity change, negative = inhibition is -36.4%.

Q: For `O=C(CN1C2CCC1CC(NC(=O)C1CC1)C2)NCc1ccccc1` (centres undefined), which activity change, negative = inhibition is on record?
A: Its activity change, negative = inhibition is 18.9%.
